These results are taken from ChEMBL document CHEMBL3988442, “University of Dundee, Small-Polar-MMV Screening Library” (2021).

Molecules are shown by their SMILES.

The first experiment concerns the target AMP-activated protein kinase, AMPK (Homo sapiens) (UniProt P54646+O43741+P54619+Q9UGJ0+Q9Y478+Q13131+Q9UGI9). Description: AMP-dependent Kinase enzyme assay. An in vitro enzyme assay that detects ADP turnover that is directly proportional to AMPK activity. This uses naive AMPK that is activated during the assay with MK-8722. As to conditions: 30 µM. More on the design: scale not given: direction of the effect not stated beside the values. The experiment is classed as functional.
On to `CN(C)C(=O)N1CCOCC2(CCN(c3ccccn3)C2)C1` (stereo not drawn), for which the Percent Effect was -1.14%.

`CCN(CC)Cc1ccc(C(=O)N2CCCCC2Cn2cccn2)o1` (stereo not drawn): the Percent Effect was found to be 0.822%.

Take `O=C(c1ccc(F)c(F)c1)N1CCCSCC1CN1CCCC1` (stereo not drawn): the Percent Effect was determined as 4.53%.

For the compound `Cn1cc(N2CC3(CCN(CC4CCOCC4)CC3)OCC2=O)cn1`, the Percent Effect is 1.65%.

Turning to `Cc1cn2nc(N3CCCC3CC(C)(C)C)sc2n1` (stereo not drawn), the Percent Effect came out at 7.29%.

Turning to `CCSc1cc(C(=O)NCCC(=O)Nc2ccccn2)ccn1`, the Percent Effect is -2.02%.

Consider `CC(C)Cc1noc(CN2CCN(CCO)CC2)n1`, for which the Percent Effect was found to be 1.51%.

`CCOc1cc(F)ccc1NS(=O)(=O)c1cc(C)c(C(=O)O)s1`: the Percent Effect was -10.6%.

`O=C(CC1CC1)NCc1cn2c(n1)CN(CC1CC1)CC2`: the Percent Effect is 16.6%.

As for `COc1cccc2c1OCC(NC(=O)NCc1cccs1)C2` (stereo not drawn), the Percent Effect is 0.286%.

Consider `Cc1nc(-c2ccsc2)ccc1C(=O)NCCC(=O)N1CCCC1`, for which the Percent Effect was -2.05%.

Take `COc1ccc(-c2nc(CN3CC(n4cc(C)cn4)C3)no2)cc1`: the Percent Effect is -1.25%.

As to `Cn1nc(CNC(=O)C2CC2)cc1C1CC1`, the Percent Effect is 3.71%.

With `CCCc1n[nH]c(C2CN(Cc3nnc(C4CC4)o3)CCO2)n1` (stereo not drawn), the Percent Effect was -4.65%.

On to `CC(=O)N1CCCN(C(=O)c2cnc3n[nH]c(C)c3c2)CC1`, for which the Percent Effect was -3.49%.

Consider `COc1ccc(C2(CNC(C)c3nnc(C)o3)CCCCC2)cc1` (stereo not drawn), for which the Percent Effect was -8.86%.

`CCN(CC)Cc1cn2c(n1)CN(C(=O)c1cnccn1)CC2`: the Percent Effect turned out to be 3.85%.

`OCCOc1nc(-c2ccccc2Cl)no1`: the Percent Effect is -5.12%.

`CCN(C)c1ncnc2c1CCN(C(=O)N1CCCC1)CC2`: the Percent Effect was -0.0235%.

For the compound `NCC1CN(c2nc(-c3ccccc3)nc3c2CCNCC3)CCO1` (stereo not drawn), the Percent Effect is -7.79%.

As to `Cc1cnc(N2CCn3cc(CNC(=O)CC4CC4)nc3C2)nc1`, the Percent Effect is 7.96%.

Consider `Cc1cnn(C2CCCN(C(=O)CCc3nccs3)C2)c1` (stereo not drawn), for which the Percent Effect was -1.11%.

For the compound `CC(C)NC(=O)N1CCC(n2ccc(C(F)(F)F)n2)CC1`, the Percent Effect is -3.52%.

Regarding `CC(=O)N1CCCN(C(=O)c2csc(-c3ccc(C)cc3C)n2)CC1`, the Percent Effect is -3.68%.

Turning to `O=C1NCC2(CCCN(CCc3ccccc3)C2)Oc2ccccc21` (stereo not drawn), the Percent Effect amounted to 2.18%.

With `Cc1ccc(-c2cc(CNC(=O)N3CCC(CO)CC3)on2)cc1`, the Percent Effect amounted to 1.9%.

Turning to `CC(C)N1CCC(NCc2cccnc2N(C)Cc2ccccc2)CC1`, the Percent Effect is -5.44%.

For `COCC1CN(C(=O)CNC(C)=O)Cc2ncnn2C1` (stereo not drawn), the Percent Effect came out at 5.62%.

For the compound `CN1CCOC(CNCc2cccc(OCc3ccccn3)c2)C1` (stereo not drawn), the Percent Effect was -8.27%.

With `C=Cn1ncc(CN2C[C@@H]3CCCN3C[C@@H]2Cc2ccccc2)c1C`, the Percent Effect was 3.48%.

On to `O=C(CCNS(=O)(=O)c1ccc2c(c1)CCCC2)NCc1ccoc1`, for which the Percent Effect was found to be 8.4%.

In the case of `CN(CCc1ccccc1)C1CCCN(Cc2nccn2C)C1` (stereo not drawn), the Percent Effect was -1.69%.

On to `CC(=O)N1CCOCC2(CN(Cc3ccc(C)o3)CCO2)C1` (stereo not drawn), for which the Percent Effect was 0.553%.

In the case of `O=c1cc(Cn2ccnc2)nc2n1CCCN(Cc1ccsc1)C2`, the Percent Effect amounted to 0.478%.

Regarding `O=C(Cc1ccccc1F)N1C[C@@H]2COC[C@]2(COc2cccnc2)C1`, the Percent Effect stood at 2.48%.

Take `c1ccc(-c2cc(CN3CCC(c4ccn[nH]4)CC3)on2)cc1`: the Percent Effect is -3.14%.

With `CCc1nnc2n1CCN(Cc1csc(-c3ccsc3)n1)C2`, the Percent Effect came to 1.22%.

As for `Cc1cc(NC(=O)Cn2cc(C#N)c(=O)c3cc(Br)ccc32)no1`, the Percent Effect was -1.25%.

Turning to `COCc1nc2cc(NCc3ccc(C)o3)ccc2o1`, the Percent Effect was -42.7%.

In the next experiment the target is Sialic acid-binding Ig-like lectin 9 (Homo sapiens) (UniProt Q9Y336). Description: Hs-Siglec9 ALPHAscreen SOP 20170721. More on the design: scale not given: direction of the effect not stated beside the values. As to conditions: 10 µM. (Bead proximity is the source of the signal in Alpha formats.)
Sialic acid-binding Ig-like lectin 9 (Homo sapiens), sequence (Q9Y336 whole entry): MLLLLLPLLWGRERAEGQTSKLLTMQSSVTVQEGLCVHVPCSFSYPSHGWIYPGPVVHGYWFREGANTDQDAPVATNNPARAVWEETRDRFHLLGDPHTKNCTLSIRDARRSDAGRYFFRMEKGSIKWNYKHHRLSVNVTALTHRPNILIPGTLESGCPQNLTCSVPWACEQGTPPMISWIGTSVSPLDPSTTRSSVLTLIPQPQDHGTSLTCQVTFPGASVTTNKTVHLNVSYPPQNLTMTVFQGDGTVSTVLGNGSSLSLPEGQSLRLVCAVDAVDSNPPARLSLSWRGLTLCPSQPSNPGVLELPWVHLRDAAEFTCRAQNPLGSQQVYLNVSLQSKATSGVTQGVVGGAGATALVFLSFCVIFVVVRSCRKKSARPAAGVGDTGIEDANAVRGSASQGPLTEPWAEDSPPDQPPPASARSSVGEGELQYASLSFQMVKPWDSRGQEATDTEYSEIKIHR
For `CN(C)C(=O)N1CCOCC2(CCN(c3ccccn3)C2)C1` (stereo not drawn), the Percent Effect is -5.57%.

`CCN(CC)Cc1ccc(C(=O)N2CCCCC2Cn2cccn2)o1` (stereo not drawn): the Percent Effect was 4.06%.

For the compound `O=C(c1ccc(F)c(F)c1)N1CCCSCC1CN1CCCC1` (stereo not drawn), the Percent Effect is -1.26%.

With `Cn1cc(N2CC3(CCN(CC4CCOCC4)CC3)OCC2=O)cn1`, the Percent Effect came to 6.72%.

Take `Cc1cn2nc(N3CCCC3CC(C)(C)C)sc2n1` (stereo not drawn): the Percent Effect was 3.5%.

As to `CCSc1cc(C(=O)NCCC(=O)Nc2ccccn2)ccn1`, the Percent Effect turned out to be 1.7%.

`CC(C)Cc1noc(CN2CCN(CCO)CC2)n1`: the Percent Effect was -0.0672%.

As to `CCOc1cc(F)ccc1NS(=O)(=O)c1cc(C)c(C(=O)O)s1`, the Percent Effect amounted to 28.9%.

Turning to `O=C(CC1CC1)NCc1cn2c(n1)CN(CC1CC1)CC2`, the Percent Effect was -9.15%.

Regarding `COc1cccc2c1OCC(NC(=O)NCc1cccs1)C2` (stereo not drawn), the Percent Effect turned out to be 9.16%.

In the case of `Cc1nc(-c2ccsc2)ccc1C(=O)NCCC(=O)N1CCCC1`, the Percent Effect worked out at 5.21%.

As to `COc1ccc(-c2nc(CN3CC(n4cc(C)cn4)C3)no2)cc1`, the Percent Effect worked out at 16.8%.

Regarding `Cn1nc(CNC(=O)C2CC2)cc1C1CC1`, the Percent Effect worked out at 7.61%.

As to `CCCc1n[nH]c(C2CN(Cc3nnc(C4CC4)o3)CCO2)n1` (stereo not drawn), the Percent Effect came out at 2.18%.

Take `CC(=O)N1CCCN(C(=O)c2cnc3n[nH]c(C)c3c2)CC1`: the Percent Effect amounted to 5.52%.

Regarding `COc1ccc(C2(CNC(C)c3nnc(C)o3)CCCCC2)cc1` (stereo not drawn), the Percent Effect was found to be 6.11%.

Consider `CCN(CC)Cc1cn2c(n1)CN(C(=O)c1cnccn1)CC2`, for which the Percent Effect was -1.54%.

With `OCCOc1nc(-c2ccccc2Cl)no1`, the Percent Effect was determined as 4.94%.

Take `CCN(C)c1ncnc2c1CCN(C(=O)N1CCCC1)CC2`: the Percent Effect was 0.87%.

In the case of `NCC1CN(c2nc(-c3ccccc3)nc3c2CCNCC3)CCO1` (stereo not drawn), the Percent Effect was determined as 3.51%.

Take `Cc1cnc(N2CCn3cc(CNC(=O)CC4CC4)nc3C2)nc1`: the Percent Effect is -5.68%.

Take `Cc1cnn(C2CCCN(C(=O)CCc3nccs3)C2)c1` (stereo not drawn): the Percent Effect turned out to be 0.709%.

Regarding `CC(C)NC(=O)N1CCC(n2ccc(C(F)(F)F)n2)CC1`, the Percent Effect is -4.66%.

In the case of `CC(=O)N1CCCN(C(=O)c2csc(-c3ccc(C)cc3C)n2)CC1`, the Percent Effect was 14.8%.

In the case of `O=C1NCC2(CCCN(CCc3ccccc3)C2)Oc2ccccc21` (stereo not drawn), the Percent Effect is -8.67%.

With `Cc1ccc(-c2cc(CNC(=O)N3CCC(CO)CC3)on2)cc1`, the Percent Effect is -3.05%.

`CC(C)N1CCC(NCc2cccnc2N(C)Cc2ccccc2)CC1`: the Percent Effect was determined as 0.0952%.

On to `COCC1CN(C(=O)CNC(C)=O)Cc2ncnn2C1` (stereo not drawn), for which the Percent Effect amounted to 8.97%.

In the case of `CN1CCOC(CNCc2cccc(OCc3ccccn3)c2)C1` (stereo not drawn), the Percent Effect worked out at 12.2%.

In the case of `C=Cn1ncc(CN2C[C@@H]3CCCN3C[C@@H]2Cc2ccccc2)c1C`, the Percent Effect is 4.39%.

For `O=C(CCNS(=O)(=O)c1ccc2c(c1)CCCC2)NCc1ccoc1`, the Percent Effect came out at 5.02%.

With `CN(CCc1ccccc1)C1CCCN(Cc2nccn2C)C1` (stereo not drawn), the Percent Effect worked out at 5.27%.

Regarding `CC(=O)N1CCOCC2(CN(Cc3ccc(C)o3)CCO2)C1` (stereo not drawn), the Percent Effect was -4.1%.

With `O=c1cc(Cn2ccnc2)nc2n1CCCN(Cc1ccsc1)C2`, the Percent Effect turned out to be 7%.

In the case of `O=C(Cc1ccccc1F)N1C[C@@H]2COC[C@]2(COc2cccnc2)C1`, the Percent Effect was determined as 0.934%.

Turning to `c1ccc(-c2cc(CN3CCC(c4ccn[nH]4)CC3)on2)cc1`, the Percent Effect is 8.25%.

Consider `CCc1nnc2n1CCN(Cc1csc(-c3ccsc3)n1)C2`, for which the Percent Effect was -3.25%.

For the compound `Cc1cc(NC(=O)Cn2cc(C#N)c(=O)c3cc(Br)ccc32)no1`, the Percent Effect was determined as 3.63%.

In the case of `COCc1nc2cc(NCc3ccc(C)o3)ccc2o1`, the Percent Effect was determined as 8.51%.
